The results in this text go back to PubChem BioAssay (NCATS).

Inconclusive results are not listed. A call without a number means that no potency is given here. Activity calls are given as the source filed them. Calls follow the shape of the dose curve; as a rule, active = well fitted inhibition curve with a large enough effect; inconclusive = small, poorly fitted or top-dose-only effect; inactive = flat fitted curve, though single readings scatter. Bridge positions count the residues as written; N and C are the ends. Square brackets hold non-standard residues; d marks the D form. Peptide text beside a SMILES is read from it. * marks the point of attachment. Ileψ(thiazoline)Cys = CC[C@H](C)[C@H](N)C1=N[C@H](C(=O)*)CS1; d(aIle) = CC[C@H](C)[C@@H](N)C(=O)O; dOrn = NCCC[C@@H](N)C(=O)O
Potency is read from the fitted curve at half-maximal effect.

In the first assay the test system is PC26. Nature of the assay: qHTS profiling for inhibitors of Plasmodium falciparum proliferation (AID 504749). Also: nearly all actives have a fitted effect of over 60% in size. Particulars: P. falciparum in erythrocytes, SYBR Green DNA, 72 h; series mostly up to 12.8 µM. The essentials: (§1)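 Quantitative HTS: compounds pinned into medium, infected erythrocytes added (0.3% parasitemia, 2.5% hematocrit), 72 h culture at 37 C under 5% CO2. Saponin/Triton lysis with SYBR Green I, overnight RT, then fluorescence read.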
In the case of `CN1CCO[C@H](c2ccccc2)c2ccccc2C1`, the Potency entry is “inactive”.
As to `C[C@H](CCC(=O)O)[C@H]1CC[C@@H]2[C@@H]3[C@@H](O)C[C@H]4C[C@@H](O)CC[C@@]4(C)[C@H]3CC[C@@]21C`, the Potency entry is “inactive”.
Still for that read-out and setting: next, `CN(C/C=C\c1ccccc1)Cc1cccc2ccccc12`: “inactive”; `C[C@H](C(=O)O)c1cccc(Oc2ccccc2)c1`: “inactive”; `CC1(C)[C@@H](OC(=O)CCC(=O)O)CC[C@@]2(C)[C@H]1CC[C@@]1(C)[C@H]2C(=O)C=C2[C@H]3C[C@](C)(C(=O)O)CC[C@]3(C)CC[C@@]21C`: “inactive”.
`CCOC(=O)O[C@@H](C)OC(=O)[C@@H]1N2C(=O)[C@@H](NC(=O)[C@@H](N)c3ccccc3)[C@H]2SC1(C)C`: the Potency entry was “inactive”.
On to `Cc1ccsc1/C=C\C1=NCCCN1C`, for which the Potency result is “inactive”.
On to `C#C[C@]1(O)CC[C@@H]2[C@H]3CCC4=CCCC[C@@H]4[C@@H]3CC[C@@]21C`, for which the Potency result was “inactive”.
As for `CC[C@H](C)[C@H](N)C1=N[C@H](C(=O)N[C@@H](CC(C)C)C(=O)N[C@@H](CCC(=O)O)C(=O)N[C@@H](C(=O)N[C@H]2CCCCNC(=O)[C@@H](CC(N)=O)NC(=O)[C@@H](CC(=O)O)NC(=O)[C@@H](Cc3cnc[nH]3)NC(=O)[C@@H](Cc3ccccc3)NC(=O)[C@@H]([C@@H](C)CC)NC(=O)[C@@H](CCCN)NC2=O)[C@@H](C)CC)CS1` ({Ileψ(thiazoline)Cys}-LE[d(aIle)]K[dOrn][d(aIle)][dF][dH][dD][dN]; lactam 4-C), the Potency entry was “inactive”.
Regarding `O=C(O)COCCN1CCN([C@@H](c2ccccc2)c2ccc(Cl)cc2)CC1`, the Potency entry is “inactive”.
In the case of `Clc1ccc([C@H](Cn2ccnc2)OCc2c(Cl)cccc2Cl)c(Cl)c1`, the Potency was 4.55 µM (active).
The same measure, in the same setting: next, `C[C@@H](CNC1CCCCC1)OC(=O)c1ccccc1`: 5.73 µM (active).
In the case of `CC[C@H](CO)NCCN[C@@H](CC)CO`, the Potency entry was “inactive”.

The next assay deals with PC49. The description is as above. Particulars: P. falciparum in erythrocytes, SYBR Green DNA, 72 h; series mostly up to 12.8 µM. The gist of the method:
as §1
As for `CN1CCO[C@H](c2ccccc2)c2ccccc2C1`, the Potency entry is “inactive”.
On to `C[C@H](CCC(=O)O)[C@H]1CC[C@@H]2[C@@H]3[C@@H](O)C[C@H]4C[C@@H](O)CC[C@@]4(C)[C@H]3CC[C@@]21C`, for which the Potency result was “inactive”.
Turning to `CN(C/C=C\c1ccccc1)Cc1cccc2ccccc12`, the Potency entry is “inactive”.
`CCN(CCCCOC(=O)c1ccc(OC)c(OC)c1)[C@@H](C)Cc1ccc(OC)cc1`: the Potency result was “inactive”.
In the case of `C[C@H](C(=O)O)c1cccc(Oc2ccccc2)c1`, the Potency result is “inactive”.
Same read-out and setting: with `CC1(C)[C@@H](OC(=O)CCC(=O)O)CC[C@@]2(C)[C@H]1CC[C@@]1(C)[C@H]2C(=O)C=C2[C@H]3C[C@](C)(C(=O)O)CC[C@]3(C)CC[C@@]21C` the entry was “inactive”; with `CCOC(=O)O[C@@H](C)OC(=O)[C@@H]1N2C(=O)[C@@H](NC(=O)[C@@H](N)c3ccccc3)[C@H]2SC1(C)C`, “inactive”.
Consider `Cc1ccsc1/C=C\C1=NCCCN1C`, for which the Potency result was “inactive”.
With `Cc1cccc(CN2CCN([C@@H](c3ccccc3)c3ccc(Cl)cc3)CC2)c1`, the Potency result is “inactive”.
In the case of `C#C[C@]1(O)CC[C@@H]2[C@H]3CCC4=CCCC[C@@H]4[C@@H]3CC[C@@]21C`, the Potency entry was “inactive”.
The same measure, in the same setting: next, `CC[C@H](C)[C@H](N)C1=N[C@H](C(=O)N[C@@H](CC(C)C)C(=O)N[C@@H](CCC(=O)O)C(=O)N[C@@H](C(=O)N[C@H]2CCCCNC(=O)[C@@H](CC(N)=O)NC(=O)[C@@H](CC(=O)O)NC(=O)[C@@H](Cc3cnc[nH]3)NC(=O)[C@@H](Cc3ccccc3)NC(=O)[C@@H]([C@@H](C)CC)NC(=O)[C@@H](CCCN)NC2=O)[C@@H](C)CC)CS1` ({Ileψ(thiazoline)Cys}-LE[d(aIle)]K[dOrn][d(aIle)][dF][dH][dD][dN]; lactam 4-C): “inactive”; `O=C(O)COCCN1CCN([C@@H](c2ccccc2)c2ccc(Cl)cc2)CC1`: “inactive”; `CCN(CC)CCOC(=O)[C@@H](Cc1cccc2ccccc12)C[C@@H]1CCCO1`: “inactive”.
Same read-out and setting: next, `CC[C@H](CO)NCCN[C@@H](CC)CO`: “inactive”.

The test system of another assay is SC27B. The assay is described as above. Particulars: P. falciparum in erythrocytes, SYBR Green DNA, 72 h; series mostly up to 12.8 µM. The essentials: as §1
Consider `CN1CCO[C@H](c2ccccc2)c2ccccc2C1`, for which the Potency result is “inactive”.
Consider `CN(C/C=C\c1ccccc1)Cc1cccc2ccccc12`, for which the Potency result was “inactive”.
On the same count and under the same terms, with `CCN(CCCCOC(=O)c1ccc(OC)c(OC)c1)[C@@H](C)Cc1ccc(OC)cc1` the entry was “inactive”; with `C[C@H](C(=O)O)c1cccc(Oc2ccccc2)c1`, “inactive”; with `CC1(C)[C@@H](OC(=O)CCC(=O)O)CC[C@@]2(C)[C@H]1CC[C@@]1(C)[C@H]2C(=O)C=C2[C@H]3C[C@](C)(C(=O)O)CC[C@]3(C)CC[C@@]21C`, “inactive”.
The same measure, in the same setting: with `CCOC(=O)O[C@@H](C)OC(=O)[C@@H]1N2C(=O)[C@@H](NC(=O)[C@@H](N)c3ccccc3)[C@H]2SC1(C)C` the entry was “inactive”.
For the molecule `Cc1ccsc1/C=C\C1=NCCCN1C`, the Potency result is “inactive”.
For `C#C[C@]1(O)CC[C@@H]2[C@H]3CCC4=CCCC[C@@H]4[C@@H]3CC[C@@]21C`, the Potency entry was “inactive”.
In the case of `O=C(O)COCCN1CCN([C@@H](c2ccccc2)c2ccc(Cl)cc2)CC1`, the Potency result was “inactive”.
Take `CCN(CC)CCOC(=O)[C@@H](Cc1cccc2ccccc12)C[C@@H]1CCCO1`: the Potency entry was “inactive”.
Take `Clc1ccc([C@H](Cn2ccnc2)OCc2c(Cl)cccc2Cl)c(Cl)c1`: the Potency is 1.58 µM (active).
Consider `C[C@@H](CNC1CCCCC1)OC(=O)c1ccccc1`, for which the Potency is 3.55 µM (active).
Still for that read-out and setting: with `CC[C@H](CO)NCCN[C@@H](CC)CO` the entry was “inactive”.
